# The supplement of paper PMC8728848
# Many of the other results were omitted from the sample, so the strongest signals are more common in it than they were.
# B1: Gs78B-bfa-542-29-542 (Bacteroides fragilis) (protein)
# chain: SEDINRNPLLPTKEDEKMDGVIYGAYLPNLEKSVIPIGTASESTEPVNRYQIGVNLAGDAWAGYMSPRDNKFNGSKNFTNYFMYENWVNYVYSFMVTDVYSPWMQIKRISQDEGTRNDEIYALAQIIKIAALHRTTDMFGPIPYSQVGKGSFKVAYDSQESVYRSFLKELEEAVQTLDDYSNKSKEVLPAFDIVYNGDVNKWMRFANSLMLRLAIRVRFADAGLAKEYAEKAVKHPAGLINSKELAAQMGKGAGLQMKNPLKVINEEYNDTRMGATIYSYLAGYNDARAAVYFVKNNGFKAVRCGIAKSGDAYNGFTRPNVHEDDPLYWMKASEVCFLKAEGALAGFDMGGSAGDFYNAGIRMSFSENGLDNSSAETYLKDSTRKPANYTDTSNGELSANAPSSITIRWENGATEEEKLERIITQKYLAIFPNGQEAWTEWRRTGYPRQIVVAENKTNSAVLIGNGYDLGGVRRLPYPRTEYEQNGENLHNAISQYLGGVDNAATKVWWDKKSK
# Key:
# Test in all cases: glycan array binding signal (z-score within array); higher = stronger binding
# Details in all cases: glycan notation: IUPAC condensed, linker removed
# [1] = target: Fuc(a1-2)Gal(b1-3)GalNAc(a1-3)[Fuc(a1-2)]Gal(b1-4)Glc
# Outline: (§1)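 The Consortium for Functional Glycomics database supplied 3228 glycan arrays, of which those lacking an available protein sequence were dropped. The binding signal, a within-array Z-score, was averaged across arrays of the same protein sequence and across linkers. Negative scores can be read as non-binding.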
# [2] = target: Fuc(a1-2)Gal(b1-3)GlcNAc(b1-3)Gal(b1-4)Glc
# Outline: as §1
# [3] = target: Fuc(a1-2)Gal(b1-3)GlcNAc(b1-3)[Fuc(a1-2)Gal(b1-3)GlcNAc(b1-6)]GalNAc
# Outline: as §1
# [4] = target: Fuc(a1-2)Gal(b1-4)[Fuc(a1-3)]GlcNAc(b1-3)Gal(b1-4)[Fuc(a1-3)]GlcNAc
# Outline: as §1
# [5] = target: Fuc(a1-2)[Gal(a1-3)]Gal(b1-3)GlcNAc(b1-6)GalNAc
# Outline: as §1
# [6] = target: Fuc(a1-2)[Gal(a1-3)]Gal(b1-4)GlcNAc(b1-3)GalNAc
# Outline: as §1
# [7] = target: Fuc(a1-2)[GalNAc(a1-3)]Gal(b1-4)GlcNAc(b1-3)Gal(b1-4)GlcNAc(b1-3)Gal(b1-4)GlcNAc
# Outline: as §1
# [8] = target: Fuc(a1-3)[Gal(b1-4)]GlcNAc(b1-2)Man(a1-3)[Fuc(a1-3)[Gal(b1-4)]GlcNAc(b1-2)Man(a1-6)]Man(b1-4)GlcNAc(b1-4)GlcNAc
# Outline: as §1
# [9] = target: Gal(a1-3)Gal(b1-3)[Fuc(a1-4)]GlcNAc(b1-2)Man(a1-3)[Gal(a1-3)Gal(b1-3)[Fuc(a1-4)]GlcNAc(b1-2)Man(a1-6)]Man(b1-4)GlcNAc(b1-4)GlcNAc
# Outline: as §1
# [10] = target: Gal(b1-3)GlcNAc(b1-2)Man(a1-3)[Gal(b1-3)GlcNAc(b1-2)Man(a1-6)]Man(b1-4)GlcNAc(b1-4)[Fuc(a1-6)]GlcNAc
# Outline: as §1
# [11] = target: Gal(b1-3)GlcNAc(b1-3)Gal(b1-4)GlcNAc(b1-2)Man(a1-3)[Gal(b1-3)GlcNAc(b1-3)Gal(b1-4)GlcNAc(b1-2)Man(a1-6)]Man(b1-4)GlcNAc(b1-4)GlcNAc
# Outline: as §1
# [12] = target: Gal(b1-3)GlcNAc6S
# Outline: as §1
# [13] = target: Gal(b1-3)[Fuc(a1-4)]GlcNAc(b1-2)Man
# Outline: as §1
# [14] = target: Gal(b1-4)GlcNAc(b1-2)Man(a1-3)Man(b1-4)GlcNAc(b1-4)GlcNAc
# Outline: as §1
# [15] = target: Gal(b1-4)GlcNAc(b1-3)Gal(b1-4)GlcNAc
# Outline: as §1
# [16] = target: Gal(b1-4)GlcNAc(b1-3)Gal(b1-4)GlcNAc(b1-2)Man(a1-3)[Gal(b1-4)GlcNAc(b1-3)Gal(b1-4)GlcNAc(b1-2)Man(a1-6)]Man(b1-4)GlcNAc(b1-4)[Fuc(a1-6)]GlcNAc
# Outline: as §1
# [17] = target: Gal(b1-4)GlcNAc(b1-3)Gal(b1-4)GlcNAc(b1-2)[Gal(b1-4)GlcNAc(b1-3)Gal(b1-4)GlcNAc(b1-6)]Man(a1-6)[Gal(b1-4)GlcNAc(b1-3)Gal(b1-4)GlcNAc(b1-2)Man(a1-3)]Man(b1-4)GlcNAc(b1-4)[Fuc(a1-6)]GlcNAc
# Outline: as §1
# [18] = target: Gal(b1-4)GlcNAc(b1-3)Gal(b1-4)GlcNAc(b1-3)Gal(b1-4)GlcNAc(b1-2)Man(a1-3)[Gal(b1-4)GlcNAc(b1-3)Gal(b1-4)GlcNAc(b1-3)Gal(b1-4)GlcNAc(b1-2)Man(a1-6)]Man(b1-4)GlcNAc(b1-4)GlcNAc
# Outline: as §1
# [19] = target: Gal(b1-4)GlcNAc(b1-3)Gal(b1-4)GlcNAc(b1-3)Gal(b1-4)GlcNAc(b1-2)Man(a1-3)[Gal(b1-4)GlcNAc(b1-3)Gal(b1-4)GlcNAc(b1-3)Gal(b1-4)GlcNAc(b1-2)Man(a1-6)]Man(b1-4)GlcNAc(b1-4)[Fuc(a1-6)]GlcNAc
# Outline: as §1
# [20] = target: Gal3S(b1-4)Glc6S
# Outline: as §1
# [21] = target: Gal3S(b1-4)[Fuc(a1-3)]GlcNAc
# Outline: as §1
# [22] = target: Gal6S(b1-4)Glc
# Outline: as §1
# [23] = target: Gal6S(b1-4)Glc6S
# Outline: as §1
# [24] = target: GalNAc(b1-3)Gal
# Outline: as §1
# [25] = target: GalNAc(b1-3)Gal(a1-4)Gal(b1-4)GlcNAc
# Outline: as §1
# [26] = target: GalNAc(b1-3)Gal(a1-4)Gal(b1-4)GlcNAc(b1-3)Gal(b1-4)Glc
# Outline: as §1
# [27] = target: GalNAc(b1-3)GalNAc
# Outline: as §1
# [28] = target: GalNAc3S(b1-4)GlcNAc3S
# Outline: as §1
# [29] = target: GalNAc6S(b1-4)GlcNAc
# Outline: as §1
# [30] = target: Glc(b1-6)Glc
# Outline: as §1
# [31] = target: GlcA(b1-6)Gal
# Outline: as §1
# [32] = target: GlcNAc(a1-4)Gal(b1-4)GlcNAc(b1-3)Gal(b1-4)GlcNAc
# Outline: as §1
# [33] = target: GlcNAc(b1-2)[GlcNAc(b1-4)]Man(a1-3)[GlcNAc(b1-4)][GlcNAc(b1-2)Man(a1-6)]Man(b1-4)GlcNAc(b1-4)GlcNAc
# Outline: as §1
# [34] = target: GlcNAc(b1-2)[GlcNAc(b1-6)]Man(a1-6)[GlcNAc(b1-4)][GlcNAc(b1-2)Man(a1-3)]Man(b1-4)GlcNAc(b1-4)GlcNAc
# Outline: as §1
# [35] = target: GlcNAc(b1-3)Gal(b1-3)GalNAc
# Outline: as §1
# [36] = target: GlcNAc(b1-3)Gal(b1-4)GlcNAc(b1-2)Man(a1-3)[GlcNAc(b1-3)Gal(b1-4)GlcNAc(b1-2)Man(a1-6)]Man(b1-4)GlcNAc(b1-4)GlcNAc
# Outline: as §1
# [37] = target: GlcNAc(b1-4)Gal(b1-4)GlcNAc
# Outline: as §1
# [38] = target: GlcNAc(b1-6)GalNAc
# Outline: as §1
# [39] = target: Kdn(a2-3)Gal(b1-4)GlcNAc
# Outline: as §1
# [40] = target: Man(a1-2)Man(a1-6)[Man(a1-3)]Man(a1-6)[Man(a1-2)Man(a1-2)Man(a1-3)]Man
# Outline: as §1
# [41] = target: Man(a1-3)[Man(a1-6)]Man(a1-6)[Man(a1-2)Man(a1-3)]Man(b1-4)GlcNAc(b1-4)GlcNAc
# Outline: as §1
# [42] = target: Neu5Ac(a2-3)Gal(b1-3)GlcNAc
# Outline: as §1
# [43] = target: Neu5Ac(a2-3)Gal(b1-3)[Fuc(a1-4)]GlcNAc
# Outline: as §1
# [44] = target: Neu5Ac(a2-3)Gal(b1-4)GlcNAc(b1-2)Man
# Outline: as §1
# [45] = target: Neu5Ac(a2-3)Gal(b1-4)GlcNAc(b1-2)[Neu5Ac(a2-3)Gal(b1-4)GlcNAc(b1-6)]Man(a1-6)[Neu5Ac(a2-3)Gal(b1-4)GlcNAc(b1-2)Man(a1-3)]Man(b1-4)GlcNAc(b1-4)GlcNAc
# Outline: as §1
# [46] = target: Neu5Ac(a2-3)Gal(b1-4)GlcNAc(b1-3)Gal(b1-4)GlcNAc(b1-3)Gal(b1-4)GlcNAc
# Outline: as §1
# [47] = target: Neu5Ac(a2-3)Gal(b1-4)[Fuc(a1-3)]GlcNAc(b1-6)[Neu5Ac(a2-3)Gal(b1-3)]GalNAc
# Outline: as §1
# [48] = target: Neu5Ac(a2-6)Gal(b1-4)Glc
# Outline: as §1
# [49] = target: Neu5Ac(a2-6)Gal(b1-4)GlcNAc(b1-2)Man(a1-3)Man(b1-4)GlcNAc(b1-4)GlcNAc
# Outline: as §1
# [50] = target: Neu5Ac(a2-6)Gal(b1-4)GlcNAc(b1-2)[Neu5Ac(a2-6)Gal(b1-4)GlcNAc(b1-6)]Man(a1-6)[Neu5Ac(a2-6)Gal(b1-4)GlcNAc(b1-2)Man(a1-3)][GlcNAc(b1-4)]Man(b1-4)GlcNAc(b1-4)GlcNAc
# Outline: as §1
# [51] = target: Neu5Ac(a2-8)Neu5Ac(a2-3)Gal(b1-3)GalNAc(b1-4)[Neu5Ac(a2-8)Neu5Ac(a2-3)]Gal(b1-4)Glc
# Outline: as §1
# [52] = target: Neu5Ac(a2-8)Neu5Ac(a2-8)Neu5Ac(a2-3)[Gal(b1-3)GalNAc(b1-4)]Gal(b1-4)Glc
# Outline: as §1
# [53] = target: Neu5Ac(a2-8)Neu5Ac(a2-8)Neu5Ac(a2-8)Neu5Ac(a2-3)[GalNAc(b1-4)]Gal(b1-4)Glc
# Outline: as §1
# [54] = target: Neu5Gc(a2-3)Gal(b1-4)[Fuc(a1-3)]GlcNAc
# Outline: as §1
binder,measurement,setting,value
B1,glycan array binding signal (z-score),[1],0.024
same,glycan array binding signal (z-score),[2],-0.826
same,glycan array binding signal (z-score),[3],0.287
same,glycan array binding signal (z-score),[4],-0.816
same,glycan array binding signal (z-score),[5],2.8
same,glycan array binding signal (z-score),[6],0.185
same,glycan array binding signal (z-score),[7],1.31
same,glycan array binding signal (z-score),[8],1.04
same,glycan array binding signal (z-score),[9],4.3
same,glycan array binding signal (z-score),[10],1.53
same,glycan array binding signal (z-score),[11],-0.404
same,glycan array binding signal (z-score),[12],2.8
same,glycan array binding signal (z-score),[13],-0.693
same,glycan array binding signal (z-score),[14],0.534
same,glycan array binding signal (z-score),[15],-0.463
same,glycan array binding signal (z-score),[16],2.98
same,glycan array binding signal (z-score),[17],3.42
same,glycan array binding signal (z-score),[18],2.01
same,glycan array binding signal (z-score),[19],3.12
same,glycan array binding signal (z-score),[20],-0.778
same,glycan array binding signal (z-score),[21],-0.801
same,glycan array binding signal (z-score),[22],0.825
same,glycan array binding signal (z-score),[23],0.798
same,glycan array binding signal (z-score),[24],-0.448
same,glycan array binding signal (z-score),[25],0.47
same,glycan array binding signal (z-score),[26],1.12
same,glycan array binding signal (z-score),[27],-0.725
same,glycan array binding signal (z-score),[28],-0.813
same,glycan array binding signal (z-score),[29],-0.336
same,glycan array binding signal (z-score),[30],-0.312
same,glycan array binding signal (z-score),[31],2.77
same,glycan array binding signal (z-score),[32],-0.691
same,glycan array binding signal (z-score),[33],-0.838
same,glycan array binding signal (z-score),[34],-0.844
same,glycan array binding signal (z-score),[35],-0.48
same,glycan array binding signal (z-score),[36],-0.439
same,glycan array binding signal (z-score),[37],-0.828
same,glycan array binding signal (z-score),[38],-0.233
same,glycan array binding signal (z-score),[39],2.84
same,glycan array binding signal (z-score),[40],-0.844
same,glycan array binding signal (z-score),[41],3.49
same,glycan array binding signal (z-score),[42],-0.067
same,glycan array binding signal (z-score),[43],-0.793
same,glycan array binding signal (z-score),[44],2.92
same,glycan array binding signal (z-score),[45],0.079
same,glycan array binding signal (z-score),[46],-0.832
same,glycan array binding signal (z-score),[47],5.64
same,glycan array binding signal (z-score),[48],-0.346
same,glycan array binding signal (z-score),[49],1.48
same,glycan array binding signal (z-score),[50],-0.454
same,glycan array binding signal (z-score),[51],0.648
same,glycan array binding signal (z-score),[52],-0.843
same,glycan array binding signal (z-score),[53],1.92
same,glycan array binding signal (z-score),[54],0.283
